Records with an inconclusive call do not appear. Where a call stands in place of a potency, no number is given. Active and inactive are the calls of the source. The call rests on the fitted dose curve.

The target of the assay is 5-hydroxytryptamine receptor 2A (Homo sapiens) (UniProt P28223). Briefly: 5-hydroxytryptamine receptor 2A (HTR2A) small molecule antagonists, cell-based qHTS assay (AID 1963586). Further: nearly all actives have a fitted effect of over 45% in size. The following applies: HTR2A-CHO cells, DOI-induced calcium flux, fluorescence; series mostly up to 61.5 µM. From the text: National Center for Advancing Translational Sciences [NCATS]
Chain of 5-hydroxytryptamine receptor 2A (Homo sapiens) (P28223 whole entry, looked up): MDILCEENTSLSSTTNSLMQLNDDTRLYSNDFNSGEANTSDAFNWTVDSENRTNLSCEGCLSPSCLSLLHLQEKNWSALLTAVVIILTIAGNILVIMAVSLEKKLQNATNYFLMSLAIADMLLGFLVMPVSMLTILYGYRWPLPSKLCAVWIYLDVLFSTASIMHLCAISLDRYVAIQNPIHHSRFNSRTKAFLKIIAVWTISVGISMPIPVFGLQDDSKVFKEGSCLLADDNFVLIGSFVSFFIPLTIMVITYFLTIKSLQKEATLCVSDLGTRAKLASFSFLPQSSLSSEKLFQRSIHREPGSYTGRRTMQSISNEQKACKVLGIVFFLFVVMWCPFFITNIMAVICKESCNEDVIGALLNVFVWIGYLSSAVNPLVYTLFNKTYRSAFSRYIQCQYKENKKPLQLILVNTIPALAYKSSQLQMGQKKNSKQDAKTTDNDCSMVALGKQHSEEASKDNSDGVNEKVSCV
Division of Preclinical Innovation [DPI]
U.S. Environmental Protection Agency [EPA]
National Institutes of Environmental Health Sciences [NIEHS]
National Toxicology Program [NTP]
U.S. Food and Drug Administration [FDA]
The HTR2A receptor is a subtype of the 5-HT2 receptor that belongs to the serotonin receptor family and is a G protein-coupled receptor (GPCR). The HTR2A-CHO cell line stably expressing human 5-hydroxytryptamine receptor 2A (HTR2A) can be used for screening antagonists of interactions between 5-HT2 and its ligands. The HTR2A-CHO calcium flux assay is a homogeneous fluorescence-based assay for detecting the intracellular calcium level using FDSS kinetic plate reader system.
Tox21 Assay Protocol Summary:
HTR2A-CHO cells were dispensed at 2000 cells/3uL/well in 1536-well black-clear bottom plates using a Multidrop Dispenser. After the assay plates were incubated at a 37 C/5% CO2 incubator for 18 h, 3 uL of Dye Loading Buffer was transferred to the assay plate by a Flying Reagent Dispenser. The assay plates were incubated at 37 C for 1h. For antagonist mode, 23 nL of compounds dissolved in DMSO, positive controls or DMSO only was transferred to the assay plate by a pin tool. After 5 min incubation at room temperature, 1.5 uL of 4-Iodo-2,5-dimethoxy-alpha-methylbenzeneethanamine hydrochloride (DOI) at 4nM was added to each well. The fluorescence intensity in the plates was measured using FDSS 7000EX kinetic plate reader for 3 min at 1 sec intervals.
For orientation: Quantitative high-throughput screening tests each substance at several concentrations.
For the compound `CC1(C)C(=O)NC(=O)NC1=O`, the Potency result is “inactive”. Take `C=C1CC[C@@]2(O)[C@H]3Cc4ccc(O)c5c4[C@@]2(CCN3CC2CC2)[C@H]1O5`: the Potency entry is “inactive”. Under `O=S(=O)(Oc1ccc(Cl)cc1)c1ccc(Cl)cc1` stands “inactive”; under `CN(C)c1ccc(N=O)cc1`, “inactive”; under `O=C/C(Cl)=C(/Cl)C(=O)O`, “inactive”. Under `CCCCON=O` stands “inactive”.

In the case of `Nc1nc(N)nc(Cl)n1`, the Potency result was “inactive”. Take `CC(=NC#N)N(C)Cc1ccc(Cl)nc1`: the Potency result was “inactive”.

Consider `Cc1cnc(C2=NC(C)(C(C)C)C(=O)N2)c(C(=O)O)c1` (stereo not given), for which the Potency result was “inactive”.

For `OCCSCSCCO`, the Potency entry was “inactive”. On to `CCCCCCCCCCBr`, for which the Potency entry is “inactive”.

For the compound `ClC1=C(Cl)[C@]2(Cl)[C@@H]3[C@@H](Cl)[C@H](Cl)C[C@@H]3[C@@]1(Cl)C2(Cl)Cl`, the Potency entry was “inactive”. Next, `CCCC[n+]1ccccc1C`: “inactive”; `CNC(=O)O/N=C/C(C)(C)SC`: “inactive”; `COC(=O)Nc1cccc(OC(=O)Nc2cccc(C)c2)c1`: “inactive”. Under `CC1(C)[C@H](C(=O)O[C@H](C#N)c2cccc(Oc3ccccc3)c2)[C@@H]1/C=C(\Cl)C(F)(F)F` stands “inactive”; under `C=CCOC(N)=O`, “inactive”. Under `CCOC(=O)C(c1c(O)c2ccccc2oc1=O)c1c(O)c2ccccc2oc1=O` stands “inactive”. As for `O=[N+]([O-])c1cc(Cl)c(Cl)c(Cl)c1`, the Potency entry was “inactive”. Next, `CCC(=O)Nc1ccc(Cl)c(Cl)c1`: “inactive”; `O=Cc1ccc(Cl)cc1Cl`: “inactive”. Under `O=c1[nH]c(=O)[nH]c(=O)[nH]1` stands “inactive”; under `CC(C)CCCCCCOC(=O)c1ccccc1C(=O)OCCCCCCC(C)C`, “inactive”.

For `COc1ccc(C=O)cc1`, the Potency result was “inactive”. Next, `CCCC(C)(COC(N)=O)COC(N)=O`: “inactive”; `NC(=S)c1c(Cl)cccc1Cl`: “inactive”.

For the compound `Nc1ccc(Cl)cc1`, the Potency entry is “inactive”. On to `CC(C)(c1ccc(OCC2CO2)cc1)c1ccc(OCC2CO2)cc1` (stereo not given), for which the Potency result was “inactive”. Next, `O=C(O)CF`: “inactive”; `CC(C)C#N`: “inactive”. Next, `O=C1C(Cl)=C(Cl)C(=O)C(Cl)=C1Cl`: “inactive”; `CCCCOCC1CO1` (stereo not given): “inactive”. As to `CCC(Cl)[N+](=O)[O-]` (stereo not given), the Potency entry was “inactive”. Next, `O=C(NC(=O)c1c(F)cccc1F)Nc1ccc(Cl)cc1`: “inactive”; `CC(C)C(C)(N)C#N` (stereo not given): “inactive”. Under `CC(C#N)CCC#N` (stereo not given) stands “inactive”. Under `CC(Br)C(=O)O` (stereo not given) stands “inactive”; under `CCOc1ccc(N)cc1`, “inactive”.

As for `C[C@H]1C(=O)O[C@@H]2CCN3CC=C(COC(=O)[C@](C)(O)[C@]1(C)O)[C@H]23`, the Potency result is “inactive”. Under `C#CCO` stands “inactive”.
